# Laboratory results as given in PubChem BioAssay (EPA / NIEHS).
# Activity calls are given as the source filed them. Rule for the calls: active = hit-call score of the fitted dose curve at least 0.9, where 1 is the maximum; inactive = score below 0.9.
# How the values were obtained:
# [1] = read-out: Tissue plasminogen activator (tPA), PLAT (gene 5327); experiment: BSK_BE3C_tPA: BioMAP Diversity Plus: BE3C Assay for Tissue plasminogen activator (tPA) Biomarker Activity (AID 2283041); conditions: primary human bronchial epithelial cells; actives raise or lower the signal;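 for outcome: tPA level quantified by ELISA one day after compound addition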
# Summary of the method: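 Primary human bronchial epithelial cells in the BE3C system, exposed to compound for 24 h. tPA was quantified by ELISA; DMSO served as baseline, with gain or loss of signal fitted. Cytotoxicity checked in parallel cultures by SRB total-protein staining.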
# [2] = read-out: Interleukin-8 (IL8), CXCL8 (gene 3576); experiment: BSK_CASM3C_IL8: BioMAP Diversity Plus: CASM3C Assay for Interleukin-8 (IL8) Biomarker Activity (AID 2283042); conditions: primary human coronary artery smooth muscle cells; actives raise or lower the signal;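 note: IL-8 protein level quantified by ELISA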
# [3] = read-out: Human Leukocyte Antigen - DR isotype (HLADR), HLA-DRA (gene 3122); experiment: BSK_CASM3C_HLADR: BioMAP Diversity Plus: CASM3C Assay for Human Leukocyte Antigen - DR isotype (HLADR) Biomarker Activity (AID 2283043); conditions: primary human coronary artery smooth muscle cells; actives raise or lower the signal;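 note: cell-surface HLA-DR protein level quantified by ELISA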
# [4] = read-out: Macrophage colony-stimulating factor (MCSF), CSF1 (gene 1435); experiment: BSK_CASM3C_MCSF: BioMAP Diversity Plus: CASM3C Assay for Macrophage colony-stimulating factor (MCSF) Biomarker Activity (AID 2283044); conditions: primary human coronary artery smooth muscle cells; actives raise or lower the signal;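 note: M-CSF protein amount quantified by ELISA after 24 h exposure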
# [5] = read-out: Low-density lipoprotein receptor (LDLR), LDLR (gene 3949); experiment: BSK_CASM3C_LDLR: BioMAP Diversity Plus: CASM3C Assay for Low-density lipoprotein receptor (LDLR) Biomarker Activity (AID 2283045); conditions: primary human coronary artery smooth muscle cells; actives raise or lower the signal;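 note: LDLR protein level on the cell surface quantified by ELISA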
# [6] = read-out: Monocyte Chemoattractant Protein-1 (MCP1), CCL2 (gene 6347); experiment: BSK_CASM3C_MCP1: BioMAP Diversity Plus: CASM3C Assay for Monocyte Chemoattractant Protein-1 (MCP1) Biomarker Activity (AID 2283046); conditions: primary human coronary artery smooth muscle cells; actives raise or lower the signal;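 note: MCP-1 level quantified by ELISA 24 h after dosing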
# [7] = BSK_CASM3C_Proliferation: Cell Proliferation Assessment in the BioMAP Diversity Plus: CASM3C Assay (AID 2283047); conditions: primary human coronary artery smooth muscle cells;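 note: sulforhodamine B total protein stain as relative cell number at 560 nm; sub-confluent cells exposed 48 h before staining; fitted both ways against DMSO so gain or loss of cell number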
# [8] = read-out: Monokine induced gamma interferon (MIG), CXCL9 (gene 4283); experiment: BSK_CASM3C_MIG: BioMAP Diversity Plus: CASM3C Assay for Monokine induced gamma interferon (MIG) Biomarker Activity (AID 2283048); conditions: primary human coronary artery smooth muscle cells; actives raise or lower the signal;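 note: MIG protein level measured by ELISA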
# [9] = read-out: serum amyloid A (SAA), SAA1 (gene 6288); experiment: BSK_CASM3C_SAA: BioMAP Diversity Plus: CASM3C Assay for serum amyloid A (SAA) Biomarker Activity (AID 2283049); conditions: primary human coronary artery smooth muscle cells; actives raise or lower the signal;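 note: SAA protein level quantified by ELISA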
# [10] = BSK_CASM3C_SRB: Viability Assessment in the BioMAP Diversity Plus: CASM3C Assay (AID 2283050); conditions: primary human coronary artery smooth muscle cells
SMILES,outcome [1],outcome [2],outcome [3],outcome [4],outcome [5],outcome [6],outcome [7],outcome [8],outcome [9],outcome [10],AC50 [7],AC50 [5],AC50 [1],AC50 [3],AC50 [4],AC50 [6],AC50 [10]
NC1CCCCC1,inactive,inactive,inactive,inactive,inactive,inactive,inactive,inactive,inactive,inactive,,,,,,,
CC(C)NCC(O)c1ccc(O)c(O)c1 (stereo not given),inactive,inactive,inactive,inactive,inactive,inactive,inactive,inactive,inactive,inactive,,,,,,,
O=C1c2c(O)cccc2Cc2cccc(O)c21,inactive,inactive,inactive,inactive,inactive,inactive,,inactive,inactive,inactive,9.85 µM (active),,,,,,
COC(=O)[C@H]1[C@H]2C[C@@H]3c4[nH]c5cc(OC)ccc5c4CCN3C[C@H]2C[C@@H](OC(=O)c2cc(OC)c(OC)c(OC)c2)[C@@H]1OC,inactive,inactive,inactive,inactive,,inactive,,inactive,inactive,inactive,21.3 µM (active),8.87 µM (active),,,,,
CO[C@@H]1COCC[C@@H]1N[C@@H]1CC[C@@](C(=O)N2CCc3ncc(C(F)(F)F)cc3C2)(C(C)C)C1,inactive,inactive,inactive,inactive,inactive,inactive,inactive,inactive,inactive,inactive,,,,,,,
CN(C)CCCN1c2ccccc2Sc2ccc(Cl)cc21,,inactive,,,,,,inactive,inactive,,28 µM (active),5.41 µM (active),32.1 µM (active),27.7 µM (active),11.2 µM (active),20 µM (active),28.5 µM (active)
CC(C)OC(=O)C(C)(C)Oc1ccc(C(=O)c2ccc(Cl)cc2)cc1,inactive,inactive,inactive,inactive,,inactive,inactive,inactive,inactive,inactive,,20 µM (active),,,,,
N[C@@H](Cc1c[nH]c2ccccc12)C(=O)O,inactive,inactive,inactive,inactive,inactive,inactive,inactive,inactive,inactive,inactive,,,,,,,
CN(C)CCCN(C)CCCN(C)C,inactive,inactive,inactive,inactive,inactive,inactive,inactive,inactive,inactive,inactive,,,,,,,
COc1ccc(C(=O)Nc2nc3ccccc3c(NCc3ccccc3)c2C#N)cc1,inactive,inactive,inactive,inactive,,inactive,inactive,inactive,inactive,inactive,,9.66 µM (active),,,,,
CCCC(=O)O,inactive,inactive,inactive,inactive,inactive,inactive,inactive,inactive,inactive,inactive,,,,,,,
Nc1nc(Cl)nc2c1ncn2[C@H]1C[C@H](O)[C@@H](CO)O1,inactive,inactive,inactive,inactive,inactive,inactive,,inactive,inactive,inactive,0.54 µM (active),,,,,,
O=[Si]=O,inactive,inactive,inactive,inactive,inactive,inactive,inactive,inactive,inactive,inactive,,,,,,,
CN(C)C(=O)NC1(c2ccccc2)CCN(CCC[C@]2(c3ccc(Cl)c(Cl)c3)CCCN(C(=O)c3ccccc3)C2)CC1,inactive,inactive,inactive,inactive,,,inactive,inactive,inactive,inactive,,5 µM (active),,,,0.037 µM (active),
OCC(CO)n1cnc(-c2ccc(F)cc2)c1-c1ccnc(Oc2ccccc2)n1,inactive,inactive,,,inactive,inactive,inactive,inactive,inactive,inactive,,,,0.408 µM (active),0.759 µM (active),,
Cc1ccc(C(C)(C)C)c(O)c1,inactive,inactive,inactive,inactive,inactive,inactive,inactive,inactive,inactive,inactive,,,,,,,
C#CC(O)C(CC)CCCC (stereo not given),inactive,inactive,inactive,inactive,inactive,inactive,,inactive,inactive,inactive,37 µM (active),,,,,,
OCC(O)CO,inactive,inactive,inactive,inactive,inactive,inactive,inactive,inactive,inactive,inactive,,,,,,,
CC(=O)OC1CC(C)OC(C)O1 (stereo not given),inactive,inactive,inactive,inactive,inactive,inactive,inactive,inactive,inactive,inactive,,,,,,,
CC1(C)C(=O)NC(=O)N1CO,inactive,inactive,inactive,inactive,inactive,inactive,inactive,inactive,inactive,inactive,,,,,,,
CC(COCC(C)OC(=O)c1ccccc1)OC(=O)c1ccccc1 (stereo not given),inactive,inactive,inactive,inactive,inactive,inactive,inactive,inactive,inactive,inactive,,,,,,,
COc1ccc(OC(F)(F)F)cc1CN[C@H]1CCCN[C@H]1c1ccccc1,inactive,inactive,,inactive,,inactive,,inactive,inactive,,29.6 µM (active),6.31 µM (active),,14.7 µM (active),,,15 µM (active)

SMILES,outcome [1],outcome [2],outcome [3],outcome [4],outcome [5],outcome [6],outcome [7],outcome [8],outcome [9],outcome [10],AC50 [7],AC50 [5],AC50 [1],AC50 [3],AC50 [4],AC50 [6],AC50 [10]
CC(=O)OCC(COC(C)=O)OC(C)=O,inactive,inactive,inactive,inactive,inactive,inactive,inactive,inactive,inactive,inactive,,,,,,,
CCCCCCC(C=O)=Cc1ccccc1,inactive,inactive,inactive,inactive,inactive,inactive,,inactive,inactive,inactive,30.9 µM (active),,,,,,
CC1=C(C)S(=O)(=O)CCS1(=O)=O,inactive,inactive,inactive,inactive,inactive,inactive,inactive,inactive,inactive,inactive,,,,,,,
O=C(N[C@@H](c1ccccc1)[C@@H]1CCCCN1)c1cccc(C(F)(F)F)c1Cl,,inactive,inactive,inactive,,inactive,,inactive,inactive,,30.3 µM (active),15.4 µM (active),24 µM (active),,,,30.9 µM (active)
CCCC[C@H]1CN(CC2CCOCC2)C(=O)OC12CCN(C1(C)CCN(C(=O)c3c(C)ncnc3C)CC1)CC2,inactive,inactive,inactive,inactive,inactive,inactive,inactive,inactive,inactive,inactive,,,,,,,
Oc1ccccc1O,inactive,inactive,,,inactive,inactive,,inactive,inactive,inactive,7.66 µM (active),,,10.4 µM (active),3.97 µM (active),,
Cc1c(C)c2c(c(C)c1O)CCC(C)(COc1ccc(CC3SC(=O)NC3=O)cc1)O2 (stereo not given),,inactive,inactive,inactive,inactive,inactive,,inactive,inactive,inactive,6.88 µM (active),,9.19 µM (active),,,,
Cc1occc(=O)c1O,inactive,inactive,inactive,inactive,inactive,inactive,inactive,inactive,inactive,inactive,,,,,,,
CC(=O)[C@@]1(O)CC[C@H]2[C@@H]3CCC4=CC(=O)CC[C@]4(C)[C@H]3CC[C@@]21C,inactive,inactive,inactive,inactive,inactive,inactive,inactive,inactive,inactive,inactive,,,,,,,
CCC(C)N(C)C(=O)c1cc2ccccc2c(-c2ccccc2Cl)n1 (stereo not given),inactive,inactive,inactive,inactive,inactive,inactive,inactive,inactive,inactive,inactive,,,,,,,
C=CCc1ccc(OC)c(OC)c1,inactive,inactive,inactive,inactive,inactive,inactive,inactive,inactive,inactive,inactive,,,,,,,
Cc1cn([C@H]2C=C[C@@H](CO)O2)c(=O)[nH]c1=O,inactive,inactive,inactive,inactive,inactive,inactive,inactive,inactive,inactive,inactive,,,,,,,
CCCCCCCCCCCCCCOS(=O)(=O)O,,inactive,inactive,inactive,inactive,inactive,inactive,inactive,inactive,inactive,,,18.8 µM (active),,,,
CCCCCCCC(=O)OC,inactive,inactive,inactive,inactive,inactive,inactive,inactive,inactive,inactive,inactive,,,,,,,
C/C=C/c1ccc(OC)cc1,inactive,inactive,inactive,inactive,inactive,inactive,inactive,inactive,inactive,inactive,,,,,,,
CCCCC(CC)COP(=O)(OCC(CC)CCCC)OCC(CC)CCCC (stereo not given),inactive,inactive,inactive,inactive,inactive,inactive,inactive,inactive,inactive,inactive,,,,,,,
CC(C)(C)c1ccccc1,inactive,inactive,inactive,inactive,inactive,inactive,inactive,inactive,inactive,inactive,,,,,,,
O=NO,inactive,inactive,inactive,inactive,inactive,inactive,inactive,inactive,inactive,inactive,,,,,,,
CCCCCCC(CCCCCCCCCCC(=O)OCC(COC(C)=O)OC(C)=O)OC(C)=O (stereo not given),,inactive,inactive,inactive,inactive,inactive,inactive,inactive,inactive,inactive,,,3.58 µM (active),,,,
CC(C)(O)c1ccc(CNC(=O)c2cccnc2Oc2ccc(F)cc2)cc1,inactive,inactive,,inactive,inactive,inactive,inactive,inactive,inactive,inactive,,,,2.12 µM (active),,,
NC=O,inactive,inactive,inactive,inactive,inactive,inactive,inactive,inactive,inactive,inactive,,,,,,,
CC(C)c1cccc(C(C)C)c1,inactive,inactive,inactive,inactive,inactive,inactive,inactive,inactive,inactive,inactive,,,,,,,
